Calls of active or inactive are those of the source.
Key:
[1] = test system: Plasmodium falciparum Sir2 (PF13_0152, Sir2A); test: Plasmodium falciparum Sir2A binding compounds – biochemical, small-molecule microarray, 635 nm fluorescence, primary screen (AID 1098); conditions: fluorescence 635 nm, higher = more signal;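 note: score merges spot fluorescence intensity with its signal-to-noise ratio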
[2] = probe aDKK1 binding to arrayed compounds – biochemical, biotinylated probe, 635/667 nm fluorescence, primary screen (AID 1099); conditions: small-molecule microarray, higher = more signal;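 note: score merges 667nm spot fluorescence with signal to noise across triplicate slides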
[3] = probe aCHRDL2 binding to arrayed compounds – biochemical, biotinylated probe, 635/667 nm fluorescence, primary screen (AID 1100); conditions: small-molecule microarray, higher = more signal
[4] = change in splice reporter luminescence, either direction, cell-based, HEK293, spliceosome inhibition project, primary screen (AID 1101); conditions: HEK293 splicing luciferase reporter, 24 h, higher = more signal, called active from +8 up or from −8 down;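 note: HEK293 cells carrying a splicing-competent luciferase reporter gene; test concentration not given here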
[5] = target: Fibroblast growth factor 10 (Homo sapiens) (UniProt O15520); test: compounds binding fibroblast growth factor 10 – biochemical, small-molecule microarray, 635 nm fluorescence, primary screen (AID 1102); conditions: FGF10 binding, fluorescence 635 nm, higher = more signal
[6] = test system: glycogen synthase kinase-3 (GSK3A per assay name; protocol says GSK3B); test: compounds binding glycogen synthase kinase-3 – biochemical, small-molecule microarray, 635 nm fluorescence, GSK3A, primary screen (AID 1103); conditions: fluorescence 635 nm, higher = more signal; note: the record names both GSK3A and GSK3B
[7] = target: Epidermal growth factor receptor (Homo sapiens) (UniProt P00533); test: compounds binding epidermal growth factor receptor – biochemical, small-molecule microarray, 635 nm fluorescence, primary screen (AID 1104); conditions: EGFR binding, higher = more signal;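 note: score merges 667 nm emission intensity with spot signal to noise over triplicate slides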
[8] = target: Follistatin-related protein 3 (Homo sapiens) (UniProt O95633); test: compounds binding follistatin-related protein 3 – biochemical, small-molecule microarray, 635 nm fluorescence, primary screen (AID 1105); conditions: FSTL3 binding, higher = more signal;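 note: score merges emission near 667 nm and signal to noise per printed spot across three slides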
[9] = target: Dickkopf-related protein 1 (Homo sapiens) (UniProt O94907); test: small molecules binding DKK1 protein – biochemical, small-molecule microarray, 635 nm fluorescence scan, primary screen (AID 1106); conditions: higher = more signal;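 note: score merges emission near 667 nm with signal to noise over three replicate slides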
[10] = test system: Inhibin beta A chain (activin A); test: small molecules binding activin A – biochemical, small-molecule microarray, 635 nm fluorescence scan, primary screen (AID 1107); conditions: INHBA, higher = more signal;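 note: mouse activin A protein probed at 4.33 µg/mL on printed slides; score merges bound-protein fluorescence near 667 nm with spot signal-to-noise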
[11] = test system: Human papillomavirus type 1a protein E7 (residues 44-93); test: small molecules binding HPV E7 44-93 – biochemical, small-molecule microarray, residues 44-93, 635 nm fluorescence, primary screen (AID 1108); conditions: fluorescence 635 nm, higher = more signal;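 note: E7 fragment applied at 1 µg/mL in TBST for 1 h at 4 C; score combines spot fluorescence with its signal to noise ratio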
[12] = hepatitis C replication reporter changes, two-sided – Huh7 cells, luciferase reporter, HCV replication inhibitor project, primary screen (AID 1109); conditions: Huh7 HCV replicon luciferase reporter, 48 h; higher = more signal;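 note: huh7 hepatoma cells harbouring a luciferase neomycin HCV replicon reporter; luciferase luminescence as measure of HCV replicon replication; test concentration not given here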
[13] = target: Left-right determination factor 2 (Homo sapiens) (UniProt O00292); test: small molecules binding LEFTY2 protein – biochemical, small-molecule microarray, 635 nm fluorescence scan, primary screen (AID 1110); conditions: higher = more signal
[14] = target: Calmodulin-1 (Homo sapiens) (UniProt P0DP23); test: small molecules binding calmodulin-1 with EGTA – biochemical, small-molecule microarray, Cy5-labelled CALM1, profiling panel (AID 1111); conditions: Cy5-CALM1 binding fluorescence, higher = more signal;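 note: labelled calmodulin applied in Tris saline Tween buffer holding calcium plus EGTA and DTT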
[15] = target: Calmodulin-1 (Homo sapiens) (UniProt P0DP23); test: small molecules binding Ca-loaded calmodulin-1 – biochemical, small-molecule microarray, Cy5-labelled CALM1, plus calcium, artefact control for SMM control-protein annotation, profiling panel (AID 1112); conditions: Cy5-CALM1 binding fluorescence, higher = more signal;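 note: score merges spot fluorescence with signal to noise from triplicate slides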
[16] = probe aWnt5a binding to arrayed compounds – biochemical, biotinylated probe, 635/667 nm fluorescence, primary screen (AID 1113); conditions: small-molecule microarray, higher = more signal;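 note: score merges 667 nm fluorescence intensity with signal-to-noise per printed feature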
[17] = probe aShh binding to arrayed compounds – biochemical, biotinylated probe, 635/667 nm fluorescence, primary screen (AID 1114); conditions: small-molecule microarray, higher = more signal;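 note: probe is biotin-labelled aShh protein from a stem cell growth factor screen; measures binding of labelled protein to compounds printed on the slide; score merges feature fluorescence at 667 nm with signal-to-noise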
[18] = probe aNog binding to arrayed compounds – biochemical, biotinylated probe, 635/667 nm fluorescence, primary screen (AID 1115); conditions: small-molecule microarray, higher = more signal;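 note: probe is biotinylated aNog protein used at 0.15 µg/mL for 1 h at 4 C; z-score combines 667 nm fluorescence of each spot with its signal to noise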
[19] = target: Torsin-1A-interacting protein 1 (Homo sapiens) (UniProt Q5JTV8); test: compound microarray binding of lysate hLAP1 – cell lysate, small-molecule microarray, COS7 lysate, 635/667 nm fluorescence, primary screen (AID 1116); conditions: 635 nm fluorescence, higher = more signal
[20] = target: Alpha-bungarotoxin (Bungarus multicinctus) (UniProt P60615); test: compounds binding labelled alpha-BTX control protein – biochemical, small-molecule microarray, Alexa647 label, 635/667 nm fluorescence, artefact control for SMM control protein annotation, profiling panel (AID 1117); conditions: alpha-BTX-A647 binding fluorescence, higher = more signal
Sequence of Alpha-bungarotoxin (Bungarus multicinctus) (P60615 whole entry, looked up): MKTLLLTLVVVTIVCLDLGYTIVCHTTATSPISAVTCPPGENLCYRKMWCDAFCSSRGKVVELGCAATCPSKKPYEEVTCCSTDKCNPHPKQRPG

Sequence of Fibroblast growth factor 10 (Homo sapiens) (O15520 whole entry, looked up): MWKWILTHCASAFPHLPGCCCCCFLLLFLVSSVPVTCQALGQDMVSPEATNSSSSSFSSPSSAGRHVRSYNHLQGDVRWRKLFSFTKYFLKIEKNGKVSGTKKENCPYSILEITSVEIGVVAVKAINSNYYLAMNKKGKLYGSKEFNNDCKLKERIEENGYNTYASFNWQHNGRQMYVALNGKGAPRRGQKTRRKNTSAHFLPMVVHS
Sequence of Follistatin-related protein 3 (Homo sapiens) (O95633 whole entry, looked up): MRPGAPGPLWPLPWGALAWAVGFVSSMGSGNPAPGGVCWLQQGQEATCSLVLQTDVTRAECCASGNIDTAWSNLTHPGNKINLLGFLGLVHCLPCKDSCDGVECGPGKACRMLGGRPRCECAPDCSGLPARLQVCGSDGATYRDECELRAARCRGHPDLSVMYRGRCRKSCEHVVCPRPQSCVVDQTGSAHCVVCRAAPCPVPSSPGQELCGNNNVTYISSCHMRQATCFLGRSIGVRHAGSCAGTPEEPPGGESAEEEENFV
Sequence of Torsin-1A-interacting protein 1 (Homo sapiens) (Q5JTV8 whole entry, looked up): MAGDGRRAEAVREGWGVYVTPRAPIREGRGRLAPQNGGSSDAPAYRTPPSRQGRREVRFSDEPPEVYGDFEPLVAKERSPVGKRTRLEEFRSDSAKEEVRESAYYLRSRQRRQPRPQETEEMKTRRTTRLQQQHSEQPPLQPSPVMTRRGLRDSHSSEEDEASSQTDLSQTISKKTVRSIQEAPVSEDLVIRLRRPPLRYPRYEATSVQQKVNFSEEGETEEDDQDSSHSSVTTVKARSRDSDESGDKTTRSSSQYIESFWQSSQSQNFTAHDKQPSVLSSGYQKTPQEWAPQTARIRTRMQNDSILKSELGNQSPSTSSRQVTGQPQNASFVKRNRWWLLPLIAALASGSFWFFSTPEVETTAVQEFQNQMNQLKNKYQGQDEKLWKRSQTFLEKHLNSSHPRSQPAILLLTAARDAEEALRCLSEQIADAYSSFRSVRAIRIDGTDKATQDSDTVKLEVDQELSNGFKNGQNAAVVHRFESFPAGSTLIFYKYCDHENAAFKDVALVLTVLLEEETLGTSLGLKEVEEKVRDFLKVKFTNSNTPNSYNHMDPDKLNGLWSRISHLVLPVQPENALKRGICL
Sequence of Left-right determination factor 2 (Homo sapiens) (O00292 whole entry, looked up): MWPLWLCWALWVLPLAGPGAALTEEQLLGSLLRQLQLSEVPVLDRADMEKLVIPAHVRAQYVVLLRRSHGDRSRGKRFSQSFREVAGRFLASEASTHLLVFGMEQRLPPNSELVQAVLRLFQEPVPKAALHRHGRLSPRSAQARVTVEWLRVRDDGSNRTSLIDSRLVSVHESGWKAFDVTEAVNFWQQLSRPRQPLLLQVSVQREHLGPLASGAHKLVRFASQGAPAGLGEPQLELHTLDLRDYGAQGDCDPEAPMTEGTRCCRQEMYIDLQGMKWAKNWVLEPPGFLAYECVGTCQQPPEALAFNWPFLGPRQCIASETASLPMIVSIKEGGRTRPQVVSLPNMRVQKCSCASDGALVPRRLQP
Sequence of Dickkopf-related protein 1 (Homo sapiens) (O94907 whole entry, looked up): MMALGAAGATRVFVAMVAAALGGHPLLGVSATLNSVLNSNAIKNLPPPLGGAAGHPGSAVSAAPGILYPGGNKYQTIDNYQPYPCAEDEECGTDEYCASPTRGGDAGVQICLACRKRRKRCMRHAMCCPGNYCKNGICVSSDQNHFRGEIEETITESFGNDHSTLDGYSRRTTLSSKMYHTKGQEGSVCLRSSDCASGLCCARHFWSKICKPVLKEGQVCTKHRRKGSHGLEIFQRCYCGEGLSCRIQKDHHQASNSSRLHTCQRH
Sequence of Epidermal growth factor receptor (Homo sapiens) (P00533 whole entry, looked up): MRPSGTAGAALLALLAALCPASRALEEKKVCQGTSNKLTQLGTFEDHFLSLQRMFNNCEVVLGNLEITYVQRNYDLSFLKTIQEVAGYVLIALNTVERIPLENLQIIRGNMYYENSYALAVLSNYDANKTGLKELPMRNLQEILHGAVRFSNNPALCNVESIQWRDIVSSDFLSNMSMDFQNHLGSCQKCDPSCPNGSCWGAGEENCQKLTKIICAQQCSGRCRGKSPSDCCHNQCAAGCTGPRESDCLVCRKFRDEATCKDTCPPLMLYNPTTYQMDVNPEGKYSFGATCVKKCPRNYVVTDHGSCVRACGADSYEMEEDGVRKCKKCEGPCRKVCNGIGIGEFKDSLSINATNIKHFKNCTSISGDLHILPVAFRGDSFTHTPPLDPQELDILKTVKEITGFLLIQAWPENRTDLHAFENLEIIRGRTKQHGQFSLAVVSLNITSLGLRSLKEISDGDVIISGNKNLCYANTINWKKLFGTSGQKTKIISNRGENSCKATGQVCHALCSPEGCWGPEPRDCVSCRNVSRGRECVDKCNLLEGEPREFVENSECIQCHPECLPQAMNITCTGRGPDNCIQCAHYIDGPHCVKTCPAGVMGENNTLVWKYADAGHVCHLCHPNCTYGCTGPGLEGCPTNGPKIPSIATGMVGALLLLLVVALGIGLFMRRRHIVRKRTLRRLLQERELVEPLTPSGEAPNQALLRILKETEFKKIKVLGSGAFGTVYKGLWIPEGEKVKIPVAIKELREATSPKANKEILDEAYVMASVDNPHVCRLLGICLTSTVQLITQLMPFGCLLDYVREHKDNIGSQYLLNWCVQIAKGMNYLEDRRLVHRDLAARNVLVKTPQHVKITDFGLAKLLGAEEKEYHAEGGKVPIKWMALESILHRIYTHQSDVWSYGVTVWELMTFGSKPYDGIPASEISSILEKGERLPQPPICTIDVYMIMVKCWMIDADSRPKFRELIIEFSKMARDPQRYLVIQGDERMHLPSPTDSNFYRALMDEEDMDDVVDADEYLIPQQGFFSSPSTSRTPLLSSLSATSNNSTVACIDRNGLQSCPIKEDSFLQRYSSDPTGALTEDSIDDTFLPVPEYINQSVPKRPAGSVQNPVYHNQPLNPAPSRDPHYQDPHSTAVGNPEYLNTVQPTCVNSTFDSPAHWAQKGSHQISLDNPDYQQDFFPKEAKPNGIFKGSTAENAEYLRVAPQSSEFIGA

SMILES | composite z-score [1] | composite z-score [2] | composite z-score [3] | z-score [4] | composite z-score [5] | composite z-score [6] | composite z-score [7] | composite z-score [8] | composite z-score [9] | composite z-score [10] | composite z-score [11] | z-score [12] | composite z-score [13] | composite z-score [14] | composite z-score [15] | composite z-score [16] | composite z-score [17] | composite z-score [18] | composite z-score [19] | composite z-score [20]
CCOC(=O)[C@H]1CC=C2CC1C(=O)N1CCC[C@@H]1[C@@H]2O[Si](C)(C)C(C)(C)C (stereo not given in full) | -0.105 | -0.539 | -1.04 | 0.582 (inactive) | -0.997 | -1.22 | -0.265 | -1.02 | -0.177 | 0.928 | -0.404 | -3.01 | 0.377 | -1.45 | -1.61 | -0.237 | -0.297 | 0.14 | -0.523 | -1.15
[N-]=[N+]=Nc1ccccc1[C@H]1OC(c2ccc(OCCCO)cc2)=N[C@@]1(Cc1ccccc1)C(=O)O | 1.68 | 0.292 | 0.381 | -1.23 (inactive) | 0.875 | 0.997 | 0.0509 | 0.727 | 0.293 | 1.12 | 1.46 | 1.09 | -0.271 | 0.577 | -0.0461 | 0.0375 | 0.483 | -0.0277 | 0.826 | 2.07
C=CCC(OC(C)=O)[C@@H]1[C@@H](N(Cc2ccc(-c3cccc(C(F)(F)F)c3)o2)C(=O)Cc2ccc(F)cc2)c2cc(OCCCO)ccc2N1C(=O)Cc1ccc(OC)cc1 (stereo not given in full) | -0.0392 | -0.264 | 0.385 | -1.59 (inactive) | -0.0139 | -2.4 | -0.983 | -0.106 | -0.731 | 0.898 | -2.04 | -1.36 | -0.665 | -0.718 | -0.751 | -0.18 | -0.138 | -0.463 | -0.354 | -0.167
CN1C2C=C(CCCO)C(C3C(=O)N(C(N)=O)C(=O)C32)C1c1ccc(CN2CCCC2)cc1 (stereo not given) | -0.323 | -0.284 | -0.257 | -0.0848 (inactive) | -0.367 | -0.563 | -0.376 | -0.658 | -0.544 | -0.751 | 0.138 | -0.149 | -0.943 | -0.224 | 0.0344 | -0.243 | 0.0278 | -0.328 | 0.0727 | 0.236
CN(C)CCCNC(=O)[C@@]1(C)c2ccccc2C(=O)N(Cc2cc(F)cc(C(F)(F)F)c2)[C@H]1c1ccc(CO)cc1 | 1.34 | -0.226 | 0.682 | -0.249 (inactive) | -1.23 | -0.465 | -1.63 | -1.19 | -0.878 | 0.376 | -0.0947 | -1.8 | -1.66 | -0.483 | -0.643 | -0.251 | 0.0121 | 0.338 | -0.94 | 1.32
CC1(C)[C@@H]2CC(C(O)C3C=CC4C(=O)N(c5ccccc5)C(=O)C4N3Nc3ccccc3)=C[C@H]1C2 (stereo not given in full) | 0.576 | 0.592 | 0.663 | 0.99 (inactive) | 0.104 | 0.33 | -0.316 | 0.114 | 0.011 | 1.2 | 0.455 | -0.595 | -0.158 | 0.718 | -0.374 | 0.0044 | 0.241 | -0.43 | 0.873 | 0.577
C=CCNC(=O)[C@@H]1[C@H]2C(=O)O[C@H](c3ccccc3)[C@H](c3ccccc3)N2[C@H](c2ccc(OCCO)cc2)[C@@]12C(=O)Nc1ccc(C#Cc3ccc(OC)cc3)cc12 | 1.28 | 0.707 | 0.792 | -0.476 (inactive) | 0.939 | 1.29 | 0.641 | 1.25 | 1.07 | 0.746 | 0.14 | -1.87 | 0.849 | 1.63 | 0.0791 | 0.0597 | 0.366 | 0.201 | 0.781 | 2.88
CC(=O)n1cc(C(O)C2C=CC3C(=O)N(C)C(=O)C3N2Nc2ccccc2)c2ccccc21 (stereo not given) | 0.511 | 0.906 | 1.18 | 1.45 (inactive) | 1.17 | 0.292 | 1.27 | 1.4 | 1.02 | 1.79 | 1.35 | -0.581 | 0.532 | 0.202 | -0.53 | 0.105 | 0.494 | 0.578 | 1.36 | 1.18
Cc1ccc(S[C@]2(C(=O)NCC(F)(F)F)CC(=O)N(C(C)C)[C@@H]2c2ccc(CO)cc2I)cc1 | 0.903 | 0.372 | 0.893 | -0.465 (inactive) | 0.203 | -0.547 | -0.619 | -1.02 | -0.78 | 0.743 | -0.554 | -1.76 | -0.754 | -0.0874 | 0.363 | -0.101 | -0.0192 | 0.986 | -0.261 | -0.472
C=CCOC(=O)[C@@H]1[C@H]2C(=O)O[C@H](c3ccccc3)[C@H](c3ccccc3)N2[C@H](c2ccc(OCCOC(=O)[C@@H]3C[C@@H]4C(=O)N[C@@H](Cc5ccccc5)C(=O)N4[C@@H]3c3ccc(O)cc3)cc2)[C@@]12C(=O)Nc1ccc(I)cc12 | 1.46 | -0.191 | -0.35 | -1.17 (inactive) | 1.16 | 1.19 | 0.711 | 1.38 | 1.03 | 0.518 | 1.38 | -0.726 | 0.56 | 0.75 | 0.299 | -0.0981 | 0.178 | -0.0784 | -0.289 | 1.02
CCOc1cc(C(O)C2C=CC3C(=O)N(c4ccccc4)C(=O)C3N2Nc2ccccc2)ccc1O (stereo not given) | 0.716 | -0.0126 | 0.834 | 0.608 (inactive) | 0.671 | 0.0622 | -0.114 | 0.128 | -0.832 | 0.829 | 1.31 | -0.0374 | 0.181 | 0.0041 | -0.748 | -0.0312 | 0.191 | 0.387 | 0.604 | 0.147

From PubChem BioAssay
